Assay outcomes as filed in PubChem.
tim10-1 inh = growth inhibitors of tim10-1 mutant yeast, primary screen, luminescence, uHTS; inhibition, % at 20 µM; 330,000 tested, 2.2% active; S. cerevisiae tim10-1 ts strain growth, BacTiter-Glo, 24 h; AID 463190, 2010;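 active means inhibition of at least 40%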;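 further: mutant grown at 25 °C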
tim23-1 inh = growth inhibitors of tim23-1 mutant yeast, primary screen, luminescence, uHTS | S. cerevisiae tim23-1 growth, BacTiter-Glo luminescence, 24 h | 330,000 tested, 1.3% active | inhibition, % at 20 µM | AID 463212, 2010;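 active means growth inhibition of the mutant yeast at or above 50%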;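 further: temperature-sensitive mutant grown at 25 °C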
PfHsp90 yeast 2 = growth inhibition of PfHsp90-expressing yeast, primary screen, antimalarial PfHsp90 inhibitor project, S. cerevisiae, BacTiter-Glo luminescence, single point, set 2. BacTiter-Glo ATP, 48 h; yeast lacking PDR1 and PDR3 efflux regulators. inhibition, % at 9.4 µM. 310,000 tested, 0.32% active;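 active means every replicate shows inhibition above about 80%, whatever the replicate mean, limit read from the data; inconclusive means mean inhibition reaches the set limit but some replicate falls short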
SKKanGAS inh = S. pyogenes SKKanGAS growth inhibitors in kanamycin, primary screen, streptokinase expression inhibitor project, SKKanGAS strain, BacTiter-Glo luminescence; 6 h; inhibition, % at 7.5 µM; 300,000 tested, 1.3% active; AID 1662, 2009;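 active means mean replicate score, as percent of positive control median, at least 50; inconclusive means mean below 50 but one replicate at or above 50; inactive means mean and every replicate below 50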;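 further: strain carries kanamycin resistance gene driven by streptokinase promoter and grows in 40 µg/ml kanamycin; loss of luminescence reflects streptokinase promoter inhibition or plain growth inhibition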
TIM10 inh = growth inhibitors of isogenic TIM10 control yeast, primary screen, counter-screen for tim10-1 yeast inhibitor project, luminescence, uHTS; 330,000 tested, 1.4% active; inhibition, % at 10 µM; S. cerevisiae TIM10 strain growth, BacTiter-Glo luminescence, 24 h;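 active means inhibition of 40% or more at the single tested concentration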;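 further: wild-type TIM10 isogenic control strain grown at permissive 25 °C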
NALP1 yeast inh = NALP1 inflammasome inhibitors in reconstituted yeast, colorimetric, S. cerevisiae, triplicate retest; S. cerevisiae NALP1/ASC/caspase-1 growth, X-gal OD620, 72 h; inhibition, % at 10 µM; 280,000 tested, 0.61% active; AID 2071, 2009; in the data active means inhibition mostly above about 24%, no sharp cut-off; inactive means mostly below about 32%
A number is an active result; 0 = inactive; ? = inconclusive; - = no result given. Only some compounds are listed: those with a hit (about 4.8% of all), similar ones and a draw of the others.

SMILES	tim10-1 inh	tim23-1 inh	PfHsp90 yeast 2	SKKanGAS inh	TIM10 inh	NALP1 yeast inh
C=C(C)COc1ccc(-c2ncncc2Oc2ccc(OC)cc2)c(O)c1	0	0	-	55	0	0
Cc1cccc2c(=O)cc(C)n(CC(=O)N3CCCCC3)c12	0	0	0	0	0	0
CCOC(=O)c1ccc(OCC(=O)c2ccc(O)cc2O)cc1	0	0	0	0	0	0
COc1ccc(Nc2nc(N)nc(C(F)(F)F)n2)c(OC)c1	0	0	0	0	0	0
Cc1nc2ccccc2c(=O)n1/N=C/c1ccc(O)cc1O	0	0	0	0	0	0
CC1(C)CC(=O)C2=C(C1)Nc1ccccc1NC2c1nc2ccccc2[nH]1 (stereo not drawn)	0	0	0	0	0	39
Cc1ccc(NC(=O)NNC(=O)COc2ccc(Cl)cc2)cc1	0	0	0	0	0	-
COc1ccccc1CNCC(O)(c1ccc(F)cc1)c1ccc(F)cc1	0	0	0	0	0	0
Cc1cccc(N2CCN(C(=O)C34CC5CC(CC(C5)C3)C4)CC2)c1C	0	0	0	83	0	0
Cc1cc(C)n(CC(=O)N2N=C(C(F)F)CC2(O)C(F)F)n1 (stereo not drawn)	0	0	0	0	0	0
C=CCn1c(SCc2c(C)noc2C)nc2sc3c(c2c1=O)CCCC3	0	0	0	60	0	0
O=C(c1ccc(C(F)(F)F)cc1)C1CCCN(C(=O)CCc2cnccn2)C1 (stereo not drawn)	0	0	0	0	0	38
O=C(O)Cc1ccc(NC(=O)Nc2ccc(Br)cc2)cc1	0	0	0	0	0	32
CCOC(=O)C1=C(COC(=O)c2ccc(Cl)cc2[N+](=O)[O-])NC(=O)NC1C (stereo not drawn)	0	0	0	0	0	-
O=C(N/C(=C\c1cn(-c2ccccc2)nc1-c1ccccc1)C(=O)N1CCOCC1)c1ccccc1	0	0	-	0	0	0
S=C(c1ccc(-c2cccc(Cl)c2)o1)N1CCCCC1	0	0	0	0	0	38
Cc1cccc(CC2CC(=O)N(c3nc4ccccc4s3)C2=O)c1 (stereo not drawn)	0	0	0	0	0	0
Cc1ccc2c(c1)C(=O)CC1(CCC(C(C)(C)C)CC1)O2 (stereo not drawn)	0	0	0	68	0	0
COc1ccc2nc(SCCC(=O)O)cc(C)c2c1	0	0	0	0	0	0
O=C(COc1ccccc1)NNC(=S)NC(=O)c1ccccc1	0	0	0	74.9	0	0
COC(=O)c1ccc(N2C(=O)CC(N(C)Cc3ccccc3)C2=O)cc1 (stereo not drawn)	0	0	104	0	0	0
O=C(NCc1ccco1)c1ccccc1F	0	0	0	0	0	0
O=C(Oc1cc(=O)oc2ccccc12)c1ccco1	0	0	0	0	0	0
COc1ccc(C(=O)NC(=S)NCCc2ccccc2)cc1	0	0	0	0	0	0
O=C(Cc1ccccc1)N1CCN=C1SCc1ccc([N+](=O)[O-])cc1	0	0	0	0	0	0
SMILES	tim10-1 inh	tim23-1 inh	PfHsp90 yeast 2	SKKanGAS inh	TIM10 inh	NALP1 yeast inh
N/C(=N\OC(=O)c1ccc(Br)o1)c1ccccn1	0	0	0	0	0	0
COc1cc2c(cc1OC)CN(C(=O)CCC(=O)c1ccc(F)cc1)CC2	0	0	-	-	0	-
C/C(=N\NC(=O)c1cc2ccccc2cc1O)c1ccc2c(c1)OCO2	0	0	0	81	0	0
CCCOc1ccc(/C(O)=C2/C(=O)C(=O)N(CCOC)C2c2cccnc2)cc1 (stereo not drawn)	0	0	-	0	0	31
CN(C)CC1CC/C(=C\c2ccc(O)cc2)C1=O (stereo not drawn)	-	-	145	-	-	-
Cn1c(Cl)c(/C=N/OC(=O)c2ccccc2Cl)c2ccccc21	0	0	0	0	0	0
COc1ccc(C(=O)NC(=S)NNC(=O)c2cnccn2)cc1	0	0	94.0	0	0	0
COc1cc(/C=C/C(=O)OC2CC3CCC2(C)C3(C)C)ccc1O (stereo not drawn)	0	0	0	61	0	0
